According to PubChem BioAssay (Tox21):
Records with an inconclusive call do not appear. Entries that show only a call come without a potency. A number with no mark means an inactive call. Active and inactive are the calls of the source. Calls follow the shape of the dose curve; as a rule, active = well fitted curve in the direction sought with a large enough effect in the repeat runs; inconclusive = weak or mixed curves; inactive = no such curve, though single readings can be large; an effect the other way counts as inactive or inconclusive.

Assay: qHTS RealTime-Glo MT Cell Viability Assay in HEK293 cells - 24 hour (AID 1224886); also: top concentration of the series differs between compounds; nearly all actives have a fitted effect of over 50% in size
Settings: RealTime-Glo luminescence; series mostly up to 76.8 µM; activity change, negative = cytotoxicity: at the top concentration
Method in brief: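 Nonlytic real-time viability readout: viable cells convert prosubstrate to NanoLuc substrate, giving luminescence proportional to live cell number. HEK293, 600 cells/well, compound added after 5 h, continuous culture at 37 C.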

SMILES | outcome | activity change, negative = cytotoxicity
[N-]=[N+]=CC(=O)OC[C@H](N)C(=O)O | inactive | –
CCOP(=S)(OCC)Oc1ccc([N+](=O)[O-])cc1 | inactive | –
Cl[C@H]1OCCO[C@@H]1Cl | inactive | –
Nc1ccc(N)cc1 | inactive | –
CCCCCCCCCCCCCCCCCC(=O)O | inactive | –
O=C(O)CCCc1ccc(N(CCCl)CCCl)cc1 | inactive | –
OC[C@@H](O)[C@H]1O[C@@H]2O[C@H](C(Cl)(Cl)Cl)O[C@@H]2[C@H]1O | inactive | –
CC(C)c1cccc(C(C)C)c1O | inactive | –
CC(C)CCCCCCOC(=O)c1ccccc1C(=O)OCCCCCCC(C)C | inactive | –
O=P1(NCCCl)OCCCN1CCCl (stereo unspecified) | inactive | –
CNC(=O)O/N=C(\SC)C(=O)N(C)C | inactive | –
O=C(O)Cc1ccccc1 | inactive | –
N#Cc1cccc(C#N)c1 | inactive | –
Oc1c(Br)cc(Br)cc1Br | – | 2.66% [at 35.3 µM]
c1ccc2c(c1)CCCC2 | inactive | –
O=[N+]([O-])c1ccc(Cl)cc1 | inactive | –

SMILES | outcome | activity change, negative = cytotoxicity
C/C=C/c1ccc2c(c1)OCO2 | inactive | –
CN(C)C(=O)C(c1ccccc1)c1ccccc1 | inactive | –
CC12CC1(C)C(=O)N(c1cc(Cl)cc(Cl)c1)C2=O (stereo unspecified) | inactive | –
Cc1ccccc1N | inactive | –
Clc1cnc(Oc2ccc(Oc3ncc(Cl)cc3Cl)cc2)c(Cl)c1 | inactive | –
CC(=O)/C=C/c1ccccc1 | inactive | –
CC(=O)C1CCOC1=O (stereo unspecified) | inactive | –
Cc1ccc(N=C=O)cc1N=C=O | inactive | –
C=CC(=O)OCCCCCC(C)C | inactive | –
COC(=O)Nc1cccc(OC(=O)Nc2cccc(C)c2)c1 | inactive | –
O=S(=O)(O)OOS(=O)(=O)O | inactive | –
Cc1ccc(N)cc1 | inactive | –
CC[N+](=O)[O-] | inactive | –
CN1C(=O)CCS(=O)(=O)C1c1ccc(Cl)cc1 (stereo unspecified) | inactive | –
C=CC(=O)OCC(CC)CCCC (stereo unspecified) | inactive | –

Assay: qHTS RealTime-Glo MT Cell Viability Assay in HEK293 cells - 8 hour (AID 1224887); also: top concentration of the series differs between compounds; nearly all actives have a fitted effect of over 50% in size
Settings: RealTime-Glo luminescence; series mostly up to 76.8 µM; activity change, negative = cytotoxicity: at the top concentration
Method in brief: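 Cells were seeded together with NanoLuc luciferase and a prosubstrate that viable cells reduce to a luciferase substrate. After a 5 h incubation at 37 C/5% CO2, compounds were added and luminescence was measured repeatedly during 40 h of treatment.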

SMILES | outcome | activity change, negative = cytotoxicity
[N-]=[N+]=CC(=O)OC[C@H](N)C(=O)O | inactive | –
CCOP(=S)(OCC)Oc1ccc([N+](=O)[O-])cc1 | inactive | –
Cl[C@H]1OCCO[C@@H]1Cl | inactive | –
Nc1ccc(N)cc1 | inactive | –
CCCCCCCCCCCCCCCCCC(=O)O | inactive | –
O=C(O)CCCc1ccc(N(CCCl)CCCl)cc1 | inactive | –
OC[C@@H](O)[C@H]1O[C@@H]2O[C@H](C(Cl)(Cl)Cl)O[C@@H]2[C@H]1O | inactive | –
CC(C)c1cccc(C(C)C)c1O | inactive | –
CC(C)CCCCCCOC(=O)c1ccccc1C(=O)OCCCCCCC(C)C | inactive | –
O=P1(NCCCl)OCCCN1CCCl (stereo unspecified) | inactive | –
CNC(=O)O/N=C(\SC)C(=O)N(C)C | inactive | –
O=C(O)Cc1ccccc1 | inactive | –
N#Cc1cccc(C#N)c1 | inactive | –
Oc1c(Br)cc(Br)cc1Br | inactive | –
c1ccc2c(c1)CCCC2 | inactive | –
O=[N+]([O-])c1ccc(Cl)cc1 | inactive | –

SMILES | outcome | activity change, negative = cytotoxicity
C/C=C/c1ccc2c(c1)OCO2 | inactive | –
CN(C)C(=O)C(c1ccccc1)c1ccccc1 | inactive | –
CC12CC1(C)C(=O)N(c1cc(Cl)cc(Cl)c1)C2=O (stereo unspecified) | inactive | –
Cc1ccccc1N | inactive | –
Clc1cnc(Oc2ccc(Oc3ncc(Cl)cc3Cl)cc2)c(Cl)c1 | – | -6.15% [at 35.3 µM]
CC(=O)/C=C/c1ccccc1 | inactive | –
CC(=O)C1CCOC1=O (stereo unspecified) | inactive | –
Cc1ccc(N=C=O)cc1N=C=O | inactive | –
C=CC(=O)OCCCCCC(C)C | inactive | –
COC(=O)Nc1cccc(OC(=O)Nc2cccc(C)c2)c1 | inactive | –
O=S(=O)(O)OOS(=O)(=O)O | inactive | –
Cc1ccc(N)cc1 | inactive | –
CC[N+](=O)[O-] | inactive | –
CN1C(=O)CCS(=O)(=O)C1c1ccc(Cl)cc1 (stereo unspecified) | inactive | –
C=CC(=O)OCC(CC)CCCC (stereo unspecified) | inactive | –

Assay: A CellTox Green Cytotoxicity Assay to monitor cytotoxicity in HEK293 cells - 16 hour (AID 1224888); also: nearly all actives have a fitted effect of over 35% in size
Settings: CellTox Green fluorescence; series mostly up to 76.8 µM; activity change: at the top concentration
Method in brief: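 Nonlytic real-time cytotoxicity: HEK293 + CellTox Green reagent plated, 5 h preincubation, pintool compound addition (23 nL in DMSO), 37 C for 40 h, fluorescence measured at successive time points.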

SMILES | activity change | Potency
[N-]=[N+]=CC(=O)OC[C@H](N)C(=O)O | -1.48% [at 35.3 µM, hits give high values] | –
CCOP(=S)(OCC)Oc1ccc([N+](=O)[O-])cc1 | – | inactive
Cl[C@H]1OCCO[C@@H]1Cl | 0.175% | –
Nc1ccc(N)cc1 | – | inactive
CCCCCCCCCCCCCCCCCC(=O)O | – | inactive
O=C(O)CCCc1ccc(N(CCCl)CCCl)cc1 | – | inactive
OC[C@@H](O)[C@H]1O[C@@H]2O[C@H](C(Cl)(Cl)Cl)O[C@@H]2[C@H]1O | – | inactive
CC(C)CCCCCCOC(=O)c1ccccc1C(=O)OCCCCCCC(C)C | – | inactive
O=P1(NCCCl)OCCCN1CCCl (stereo unspecified) | – | inactive
CNC(=O)O/N=C(\SC)C(=O)N(C)C | – | inactive
O=C(O)Cc1ccccc1 | – | inactive
N#Cc1cccc(C#N)c1 | – | inactive
Oc1c(Br)cc(Br)cc1Br | – | inactive
c1ccc2c(c1)CCCC2 | – | inactive
O=[N+]([O-])c1ccc(Cl)cc1 | – | inactive
C/C=C/c1ccc2c(c1)OCO2 | – | inactive
CN(C)C(=O)C(c1ccccc1)c1ccccc1 | – | inactive
CC12CC1(C)C(=O)N(c1cc(Cl)cc(Cl)c1)C2=O (stereo unspecified) | – | inactive
Cc1ccccc1N | – | inactive
CC(=O)/C=C/c1ccccc1 | – | inactive
CC(=O)C1CCOC1=O (stereo unspecified) | – | inactive
Cc1ccc(N=C=O)cc1N=C=O | – | inactive
C=CC(=O)OCCCCCC(C)C | – | inactive
COC(=O)Nc1cccc(OC(=O)Nc2cccc(C)c2)c1 | – | inactive
O=S(=O)(O)OOS(=O)(=O)O | – | inactive
Cc1ccc(N)cc1 | – | inactive
CC[N+](=O)[O-] | – | inactive
CN1C(=O)CCS(=O)(=O)C1c1ccc(Cl)cc1 (stereo unspecified) | – | inactive
C=CC(=O)OCC(CC)CCCC (stereo unspecified) | – | inactive
